An excerpt weighted towards active compounds, which were near 3.4% of everything screened.
Sm TGR inh – qHTS Assay for the Inhibitors of Schistosoma Mansoni Peroxiredoxins; Schistosoma mansoni thioredoxin glutathione reductase (TGR), Q962Y6; purified TGR, DTNB reduction, TNB absorbance 405 nm; Potency, µM (titrated, usually from 114 µM), for the others: top-dose activity change, negative = inhibition, hits mostly inhibitors; 3% of 360,000 active; AID 485364, 2010; note: nearly all actives have a fitted effect of over 60% in size
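TGR 20 nM + NADPH 100 uM (dispensed conc.), cpd preinc 15 min RT; start with NADPH (500 uM addition) then DTNB (15 mM addition). Kinetic TNB absorbance, 405 nm filter. Four-parameter Hill fit across titration.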
Giardia FBPA inh-1 – qHTS Assay for Inhibitors of Fructose-1,6-bisphosphate Aldolase from Giardia Lamblia | Potency, µM (top dose mostly 59.6 µM), inactives show at the highest dose activity, negative = inhibition, usual class: inhibitors | purified Giardia FBPA | A8B2U2 | 0.71% of 290,000 active | AID 2451, 2010; note: nearly all actives have a fitted effect of over 55% in size
Target sequence (A8B2U2 whole entry, looked up): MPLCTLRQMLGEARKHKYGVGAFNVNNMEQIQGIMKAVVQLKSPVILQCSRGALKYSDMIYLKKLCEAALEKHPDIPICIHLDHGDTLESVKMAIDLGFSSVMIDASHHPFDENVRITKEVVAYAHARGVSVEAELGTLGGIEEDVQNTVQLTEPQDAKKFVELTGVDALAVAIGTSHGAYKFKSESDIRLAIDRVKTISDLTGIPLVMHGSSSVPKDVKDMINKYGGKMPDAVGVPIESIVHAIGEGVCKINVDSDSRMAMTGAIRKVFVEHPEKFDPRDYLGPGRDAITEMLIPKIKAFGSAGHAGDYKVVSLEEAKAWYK
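40 nM FBPA preincubated 10 min at RT with compound (up to 57.5 uM final), then substrate plus GAPDH/TPI/NAD/arsenate coupling and diaphorase/resazurin added. Fluorescence read after 20 min at RT, 525/598 nm.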
RE007 growth inh – qHTS Assay for Inhibitors of the HIV-1 protein Vpr; S. pombe RE007 Vpr strain, BacTiter-Glo ATP luminescence, 24 h; Potency, µM (highest dose often 92.2 µM), for the others: at the highest dose activity change, negative = less growth, most hits filed as inhibitors; 0.21% of 360,000 active; active = well fitted falling curve with a large enough effect; inconclusive = small, poorly fitted or top-dose-only effect; inactive = no such curve, though single readings can be large or run the other way; note: nearly all actives have a fitted effect of over 50% in size
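Fission yeast strain RE007, carrying one chromosomally integrated HIV-1 vpr copy, was seeded at OD 0.01 in PMG+AL medium with 23 nL pinned compound. After 24 h at 30 °C and 99% humidity, viability was read by BacTiter-Glo luminescence.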
AmpC inh no detg – qHTS Inhibitors of AmpC Beta-Lactamase (assay without detergent). P00811. AmpC nitrocefin hydrolysis, absorbance 480 nm, 0.0001% Triton. Potency, µM (top dose mostly 57.1 µM), for the others: top-dose activity change, negative = inhibition, hits mostly inhibitors. 0.52% of 330,000 active;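 note: plate controls were no compound for no effect and no enzyme for full effect; nearly all actives have a fitted effect of over 20% in size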
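AmpC (5.3 nM in the dispensed reagent) in 20 mM phosphate pH 7.0 with 0.01% (detergent screen) or 0.0001% Triton X-100 was preincubated with compounds for 15 min at room temperature. Nitrocefin was then added from an 800 uM solution, and hydrolysis was followed at 480 nm.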
AmpC inh detg – qHTS Inhibitors of AmpC Beta-Lactamase (assay with detergent) | P00811 | AmpC hydrolysis of nitrocefin, absorbance 480 nm, 0.01% Triton | Potency, µM (doses to about 114 µM), inactives show at the top dose activity change, negative = inhibition, actives largely listed as inhibitors | 0.041% of 370,000 active | AID 485294, 2010;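 note: 0% = no-compound wells and -100% = no-enzyme wells; nearly all actives have a fitted effect of over 25% in size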
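20 mM phosphate pH 7.0 + 0.01% (detergent screen) or 0.0001% Triton X-100; 5.3 nM AmpC reagent; cpd preinc 15 min RT; nitrocefin (800 uM stock) to start; A480 q20 s × 4 min; Activity was normalised to no-enzyme and no-compound control wells.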
Giardia growth – qHTS Assay for Inhibitors of Fructose-1,6-bisphosphate Aldolase from Giardia Lamblia: Giardia lamblia growth inhibition; 5% of 1,500 active; AID 2785, 2010; Potency, µM (highest dose often 57.5 µM), for inactives: top-dose activity change, negative = inhibition, actives largely listed as inhibitors; shares compounds with Giardia FBPA inh-1; Giardia lamblia trophozoite growth inhibition;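 note: trophozoites exposed to compound for 48 h at 37 °C; nearly all actives have a fitted effect of over 70% in size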
Mammal cell tox – qHTS Assay for Inhibitors of Fructose-1,6-bisphosphate Aldolase from Giardia Lamblia: Mammalian cellular toxicity. Potency, µM (top dose mostly 57.5 µM), inactives show top-dose viability change, negative = toxicity, actives largely listed as inhibitors. shares compounds with Giardia FBPA inh-1. mammalian cell viability counter-screen, qHTS. AID 2786, 2010. 4% of 1,500 active;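 note: Chinese hamster ovary cells used as mammalian cytotoxicity surrogate; viability measured as cellular ATP by luminescence; compound exposure lasted 48 h before reading; nearly all actives have a fitted effect of over 60% in size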
Giardia FBPA inh-2 – qHTS Assay for Inhibitors of Fructose-1,6-bisphosphate Aldolase from Giardia Lamblia: Primary screen confirmation. shares compounds with Giardia FBPA inh-1. purified Giardia aldolase enzyme activity, qHTS. Potency, µM (top dose mostly 57.5 µM), without a hit: at the highest dose activity change, negative = inhibition, usual class: inhibitors. 5% of 1,500 active. AID 2787, 2010; note: nearly all actives have a fitted effect of over 45% in size
Rabbit aldolase – qHTS Assay for Inhibitors of Fructose-1,6-bisphosphate Aldolase from Giardia Lamblia: Rabbit FBPA Selectivity | shares compounds with Giardia FBPA inh-1 | Rabbit muscle FBPA enzyme inhibition, selectivity counter-screen | Potency, µM (highest dose often 57.5 µM), inactives show top-dose activity, negative = inhibition, hits mostly inhibitors | 4% of 1,500 active | AID 2794, 2010; note: nearly all actives have a fitted effect of over 60% in size
Target sequence (P00883 whole entry, looked up): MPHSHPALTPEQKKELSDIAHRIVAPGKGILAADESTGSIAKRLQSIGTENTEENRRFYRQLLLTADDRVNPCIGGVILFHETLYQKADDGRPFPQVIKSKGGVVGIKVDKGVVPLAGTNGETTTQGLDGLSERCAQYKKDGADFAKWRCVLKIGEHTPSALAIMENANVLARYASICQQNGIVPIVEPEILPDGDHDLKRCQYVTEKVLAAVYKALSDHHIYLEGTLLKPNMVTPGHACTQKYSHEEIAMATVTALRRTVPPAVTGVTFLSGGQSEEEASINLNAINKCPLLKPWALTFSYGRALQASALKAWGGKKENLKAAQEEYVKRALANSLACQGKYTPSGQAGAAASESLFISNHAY
GAPDH coupling – qHTS Assay for Inhibitors of Fructose-1,6-bisphosphate Aldolase from Giardia Lamblia: Coupling assay counterscreen confirmation | shares compounds with Giardia FBPA inh-1 | GAPDH coupling enzyme counterscreen, biochemical, qHTS | Potency, µM (titrated, usually from 57.5 µM), inactives show top-dose activity change, negative = inhibition, hits mostly inhibitors | 6% of 1,500 active | AID 2795, 2010; note: nearly all actives have a fitted effect of over 55% in size
* = called active by the depositor; [ ] = another dose, or the depositor's remark. Unless noted, calls come from the whole dose curve; as a rule, active = well fitted curve in the direction sought with a large enough effect; inconclusive = small, poorly fitted or top-dose-only effect, or another doubt; inactive = no such curve, though single readings can be large; an effect the other way counts as inactive or inconclusive. Unless noted, % is set by controls: 0 for no effect and ±100 for the full control effect; potency is the fitted concentration of half-maximal effect.

`CC(C(=O)Nc1ccccc1F)N1CCN(C)CC1` (centres undefined) gave Sm TGR inh -30.5%, Giardia FBPA inh-1 15.8µM*, AmpC inh no detg -4.7%, AmpC inh detg 1.2%, Giardia growth 8.7%, Mammal cell tox 9.0%, Giardia FBPA inh-2 4.0%, Rabbit aldolase 4.1% and GAPDH coupling 12.6%.
O=S(=O)(c1ccc(C(F)(F)F)cc1)N1CCN(CCOc2ccccc2)CC1 was read as Sm TGR inh -4.2%, RE007 growth inh -26.8%, AmpC inh no detg 26.2% and AmpC inh detg -2.9%.
For COc1cccc(C(=O)Oc2cccc(N3C(=O)C4C5CC(C(Br)C5Br)C4C3=O)c2)c1 (centres undefined) the results were Sm TGR inh 2.0%, Giardia FBPA inh-1 0.1%, RE007 growth inh -9.6%[3.69 µM] and AmpC inh detg -2.0%.
For Nc1c2c(nc3ccc(Br)cc13)N(C1CCCCC1)CC2 the results were Sm TGR inh -19.1%, Giardia FBPA inh-1 17.7µM*, AmpC inh no detg -27.7%, AmpC inh detg -15.0%, Giardia growth 5.01µM*, Mammal cell tox -28.4%, Giardia FBPA inh-2 -4.0%, Rabbit aldolase -4.1% and GAPDH coupling -9.8%.
Screening CCCCn1cnc2c(=S)nc(N)[nH]c21 returned Sm TGR inh -4.6%, Giardia FBPA inh-1 7.06µM*, RE007 growth inh -9.6%, AmpC inh no detg -6.3%, AmpC inh detg 3.0%, Giardia growth -3.6%[38.3 µM], Mammal cell tox -10.9%, Giardia FBPA inh-2 -9.3%, Rabbit aldolase -14.0% and GAPDH coupling -6.7%.
Screening CSc1cccc(NC(=S)N2CCC(N(C)C3CCCCC3)CC2)c1 returned Sm TGR inh 44.7µM*, Giardia FBPA inh-1 12.6µM*, RE007 growth inh -7.9%, AmpC inh no detg -8.3%, AmpC inh detg 2.9%, Giardia growth inconclusive, Mammal cell tox -7.6%, Giardia FBPA inh-2 -5.3%, Rabbit aldolase -1.8% and GAPDH coupling 3.1%.
Screening CNCCC1Sc2ccccc2Oc2ccccc21 (centres undefined) returned Sm TGR inh -1.6%, Giardia FBPA inh-1 17.7µM*, RE007 growth inh -10.7%, AmpC inh no detg 0.8%, AmpC inh detg inconclusive, Giardia growth -9.4%, Mammal cell tox 3.9%, Giardia FBPA inh-2 -1.9%, Rabbit aldolase 4.4% and GAPDH coupling 5.3%.
`O=C(Nc1nnc(COc2ccc(Cl)cc2)s1)C1CCCO1` (centres undefined) gave Sm TGR inh -0.6%, Giardia FBPA inh-1 -8.8%, RE007 growth inh -27.7%, AmpC inh no detg 24.9% and AmpC inh detg -8.1%.
For Cc1noc(C)c1CSCC(=O)OCc1nnc(-c2ccc([N+](=O)[O-])cc2)o1 the results were RE007 growth inh -10.8% and AmpC inh no detg -12.0%.
For Cc1cc(C)c(NC(=O)CSc2nc(=O)n(CCN3CCOCC3)c3c2CCC3)c(C)c1 the results were Sm TGR inh 1.9%, RE007 growth inh 0.0%, AmpC inh no detg -21.2% and AmpC inh detg inconclusive.
`CCn1ncc(NC(=S)Nc2ccc3c(c2)OCO3)c1C(N)=O` gave Sm TGR inh -11.4%, Giardia FBPA inh-1 17.7µM*, RE007 growth inh -8.1%, AmpC inh no detg -20.5%, AmpC inh detg inconclusive, Giardia growth -19.9%[10.4 µM], Mammal cell tox -12.2%, Giardia FBPA inh-2 -22.8%, Rabbit aldolase -10.3% and GAPDH coupling -9.5%.
CC(O)CCC(=O)NNC1CC(=O)N(c2ccccc2)C1=O (centres undefined) was read as Sm TGR inh -6.3%, Giardia FBPA inh-1 6.3%, RE007 growth inh 11.2%, AmpC inh no detg -6.9% and AmpC inh detg -2.3%.
Cc1ccc(Cl)cc1N1CCN(Cc2cc3c(cc2O)CCC3)CC1 was read as Sm TGR inh -27.3%, Giardia FBPA inh-1 6.6%, RE007 growth inh -8.7%[3.69 µM], AmpC inh no detg -17.1% and AmpC inh detg -0.6%.
O=C(CCSc1ccccc1)Nc1nnc(-c2cccs2)o1 was read as Sm TGR inh 28.2µM*, Giardia FBPA inh-1 15.8µM*, RE007 growth inh 0.1%, AmpC inh no detg -18.7%, AmpC inh detg 5.4%, Giardia growth -13.3%[10.4 µM], Mammal cell tox -13.8%, Giardia FBPA inh-2 3.2%, Rabbit aldolase 4.7% and GAPDH coupling 5.9%.
Screening N#C/C(=C/c1cc[nH]c1)C(N)=S returned Sm TGR inh -18.3%, Giardia FBPA inh-1 -13.6%, RE007 growth inh 1.3%, AmpC inh no detg -31.7% and AmpC inh detg -2.8%.
For CCN(CC(=O)Nc1ccccc1OC)CC(=O)Nc1ccccc1-c1ccccc1 the results were Sm TGR inh 0.2%, Giardia FBPA inh-1 17.7µM*, RE007 growth inh -7.4%, AmpC inh no detg 86.4%, AmpC inh detg -2.6%, Giardia growth 28.3%, Mammal cell tox -22.9%, Giardia FBPA inh-2 4.3%, Rabbit aldolase -2.8% and GAPDH coupling 16.0%.
`COc1ccc(-n2c(Cc3cccn3C)nnc2SCC(=O)Nc2ccccc2)cc1` gave Sm TGR inh inconclusive, Giardia FBPA inh-1 -2.1%, RE007 growth inh -6.4%, AmpC inh no detg inconclusive and AmpC inh detg -8.7%.

Screening data deposited in PubChem BioAssay by National Center for Advancing Translational Sciences (NCATS).
